Results taken from PubChem BioAssay (NCI).
This is part of a sample that, as a whole, favours compounds with a hit. Of some 79,000 tested, about 15% had one in any assay. Active and inactive are the calls of the source. Rule as the data show it: active = growth inhibition above about 70%; inactive = the rest.

Columns and labels:
[1] = NCI Yeast Anticancer Drug Screen. Data for the rad52 strain (AID 147);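 also: 0% = growth of vehicle-treated control cultures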; conditions: S. cerevisiae rad52 mutant growth inhibition, active compounds read high
Method in brief: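 DNA repair-defective yeast; compound exposure; growth scored against vehicle controls.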

[2] = NCI Yeast Anticancer Drug Screen. Data for the wt1 strain (AID 149);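 also: 0% = growth of vehicle-treated wt1 cultures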; conditions: S. cerevisiae wt1 strain (SPY 50644) growth inhibition, active compounds read high
Method in brief: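 Each compound is tested on wt1 yeast and the loss of growth versus vehicle gives the inhibition value.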

[3] = NCI Yeast Anticancer Drug Screen. Data for the rad50EPP+ strain (AID 151);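 also: 0% = growth of vehicle-treated control cultures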; conditions: S. cerevisiae rad50 mutant strain, active compounds read high
Method in brief: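 rad50EPP+ yeast treated with test compounds. Readout: growth vs vehicle control.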

[4] = NCI Yeast Anticancer Drug Screen. Data for the mgt1 strain (AID 153); conditions: S. cerevisiae mgt1 mutant growth inhibition, active compounds read high
Method in brief: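 Growth inhibition relative to vehicle controls was scored for the mgt1 yeast strain after compound exposure.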

[5] = NCI Yeast Anticancer Drug Screen. Data for the rad50 strain (AID 155);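 also: 0% = growth of vehicle-only cultures of the same strain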; conditions: S. cerevisiae rad50 strain growth inhibition, active compounds read high
Method in brief: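 Vehicle-treated cultures provide the reference for the growth inhibition reported for compound-exposed, repair-deficient yeast.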

[6] = NCI Yeast Anticancer Drug Screen. Data for the mec2-1 strain (AID 157); conditions: S. cerevisiae mec2-1 strain, active compounds read high
Method in brief: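 Growth inhibition is read against vehicle-treated controls after compound exposure of the mec2-1 yeast strain, which is defective in DNA damage repair or cell cycle control.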

[7] = NCI Yeast Anticancer Drug Screen. Data for the rad14 strain (AID 159);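 also: 0% = growth of vehicle-treated control cultures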; conditions: S. cerevisiae rad14 strain growth inhibition, active compounds read high
Method in brief: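 Inhibition of growth is reported for a repair-deficient yeast mutant following compound treatment, calculated relative to cultures that received vehicle.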

[8] = NCI Yeast Anticancer Drug Screen. Data for the sgs1 mgt1 strain (AID 161);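 also: 0% = growth of cultures given vehicle only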; conditions: S. cerevisiae sgs1 mgt1 strain, active compounds read high
Method in brief: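 Yeast cells carrying a defined DNA-repair defect were exposed to test compounds. Growth inhibition was measured relative to vehicle-treated controls.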

[9] = NCI Yeast Anticancer Drug Screen. Data for the CLN2oe strain (AID 163);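 also: 0% = growth of vehicle-only control cultures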; conditions: S. cerevisiae CLN2oe strain, active compounds read high
Method in brief: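 Compound-treated yeast; growth vs vehicle ctrl = % inhibition. Genetically altered strain (cell-cycle control).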

[10] = NCI Yeast Anticancer Drug Screen. Data for the cln2 rad14 strain (AID 165);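 also: 0% = growth equal to vehicle treated cultures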; conditions: S. cerevisiae cln2 rad14 strain, active compounds read high
Method in brief: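 Growth inhibition, relative to vehicle-treated controls, is the read-out. The test organism is a yeast strain with defined genetic alterations, cln2 rad14.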

[11] = NCI Yeast Anticancer Drug Screen. Data for the bub3 strain (AID 167); conditions: S. cerevisiae bub3 mutant strain, active compounds read high
Method in brief: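 Mutant yeast screening strain plus compound; vehicle-treated cultures serve as the 0% inhibition reference.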

[12] = NCI Yeast Anticancer Drug Screen. Data for the wt2 strain (AID 169); conditions: S. cerevisiae wt2 strain growth inhibition, active compounds read high
Method in brief: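 Compound exposure of yeast; growth compared with vehicle controls; inhibition reported.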

[13] = NCI Yeast Anticancer Drug Screen. Data for the mlh1 strain (AID 171);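 also: 0% = growth of vehicle-treated control cultures of the same strain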; conditions: S. cerevisiae mlh1 strain growth inhibition, active compounds read high
Method in brief: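 Compounds are applied to a genetically altered yeast strain, and its growth is compared with that of vehicle-treated cultures to give percent inhibition.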

[14] = NCI Yeast Anticancer Drug Screen. Data for the sgs1 strain (AID 173);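 also: 0% = growth of vehicle-only control cultures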; conditions: S. cerevisiae sgs1 mutant, active compounds read high
Method in brief: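 Compounds applied to genetically altered yeast; growth compared with vehicle-treated cultures to give % inhibition.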

[15] = NCI Yeast Anticancer Drug Screen. Data for the mlh1 rad18 strain (AID 175); conditions: S. cerevisiae mlh1 rad18 strain growth inhibition, active compounds read high
Method in brief: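 Cells of a genetically altered yeast strain, deficient in DNA damage repair, were treated with compound. Their growth was then compared with that of vehicle-treated cultures to give inhibition.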

[16] = NCI Yeast Anticancer Drug Screen. Data for the rad18 strain (AID 177); conditions: S. cerevisiae rad18 mutant growth inhibition, active compounds read high
Method in brief: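 Compounds are applied to a repair-deficient yeast strain, and growth is compared with that of vehicle-treated cultures to give percent inhibition.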

[17] = at 5.0 µM (retest, dose inferred, filed as 0.5)
[18] = at 50.0 µM (retest, dose inferred, filed as 5.0)

Measured: growth inhibition

CNC(=O)OCc1c(COC(=O)NC)c(-c2ccc(Cl)c(Cl)c2)n2c1SCC2
inactive: [1]; at 1.2 µM 0% | [1]; at 3.7 µM 0% | [1]; at 11.0 µM 3% | [1]; at 33.0 µM 14% | [2]; at 1.2 µM -1% | [2]; at 3.7 µM 0% | [2]; at 11.0 µM -1% | [2]; at 33.0 µM -3% | [2]; at 100.0 µM 6% | [3]; at 1.2 µM -3% | [3]; at 3.7 µM -3% | [3]; at 11.0 µM -3% | [3]; at 33.0 µM -3% | [3]; at 100.0 µM 4% | [4]; at 1.2 µM -4% | [4]; at 3.7 µM -1% | [4]; at 11.0 µM -1% | [4]; at 33.0 µM -3% | [4]; at 100.0 µM 12% | [5]; at 1.2 µM -1% | [5]; at 3.7 µM -3% | [5]; [17] -17% | [5]; at 11.0 µM -3% | [5]; at 33.0 µM 4% | [5]; [18] 35% | [5]; at 50.0 µM 65.7% | [6]; at 1.2 µM -2% | [6]; at 3.7 µM -4% | [6]; [17] 0% | [6]; at 11.0 µM -3% | [6]; at 33.0 µM -4% | [6]; [18] 18% | [6]; at 50.0 µM 27.3% | [6]; at 100.0 µM 38% | [7]; at 1.2 µM 0% | [7]; at 3.7 µM 2% | [7]; at 11.0 µM 4% | [7]; at 33.0 µM 18% | [8]; [17] -5% | [8]; [18] 32% | [8]; at 50.0 µM 39.4% | [9]; at 1.2 µM -1% | [9]; at 3.7 µM -6% | [9]; at 11.0 µM -6% | [9]; at 33.0 µM -5% | [9]; at 100.0 µM -1% | [10]; [17] -3% | [10]; [18] 23% | [10]; at 50.0 µM 25.1% | [11]; at 1.2 µM -2% | [11]; at 3.7 µM -5% | [11]; [17] 0% | [11]; at 11.0 µM -4% | [11]; at 33.0 µM -6% | [11]; [18] 9% | [11]; at 50.0 µM 4.3% | [11]; at 100.0 µM 20% | [12]; at 1.2 µM -1% | [12]; at 3.7 µM -2% | [12]; at 11.0 µM -2% | [12]; at 33.0 µM -5% | [12]; at 100.0 µM 25% | [13]; at 1.2 µM -1% | [13]; at 3.7 µM -2% | [13]; at 11.0 µM -3% | [13]; at 33.0 µM -2% | [13]; at 100.0 µM 44% | [14]; at 1.2 µM -1% | [14]; at 3.7 µM -1% | [14]; at 11.0 µM 1% | [14]; at 33.0 µM 12% | [15]; [17] 2% | [15]; [18] 58% | [16]; at 1.2 µM 0% | [16]; at 3.7 µM 3% | [16]; at 11.0 µM 11% | [16]; at 33.0 µM 48%
active: [1]; at 100.0 µM 76% | [5]; at 100.0 µM 76% | [7]; at 100.0 µM 85% | [14]; at 100.0 µM 72% | [15]; at 50.0 µM 86% | [16]; at 100.0 µM 95%
